Structures are written as SMILES. Inconclusive results are not listed. Values without a mark were called inactive. The source made the active and inactive calls. Calls come from the whole dose curve; as a rule, active = well fitted cell-killing curve with a large enough effect; inconclusive = small, poorly fitted or top-dose-only effect, or effect the other way; inactive = no such curve, though single readings can be large or run the other way.
Potency is the fitted concentration of half-maximal effect.

The nature of this test: Viability qHTS for spleen associated tyrosine kinase inhibitor (SYKi) drug resistant MV4-11 cells (AID 1963824). Note: nearly all actives have a fitted effect of over 35% in size. To be noted: SYKi-resistant MV4-11 viability, CellTiter-Glo, 72 h; series mostly up to 45 µM; viability, % of control: at the top concentration. The essentials: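 SYK inhibitor-resistant MV4-11 AML cells, 500 per well, added to predispensed compounds and incubated 72 hr at 37 C, 5% CO2. Viability measured by CellTiter-Glo luminescence after 10 min at room temperature.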
For orientation: qHTS replaces the single test concentration by a dilution series.
Consider `OC[C@H]1O[C@@H](OCc2ccccc2)[C@H](O[C@@H]2OC[C@@H](O)[C@H](O)[C@H]2O)[C@@H](O)[C@@H]1O`, for which the “viability, % of control” value was 93.5% [at 17.3 µM]. `CSc1cc2c(s1)c1cnn(Cc3ccccc3F)c(=O)c1n2C`: the “viability, % of control” value was 83%. As for `CC1(C)CC[C@]2(C(=O)O[C@@H]3O[C@H](CO)[C@@H](O)[C@H](O)[C@H]3O)CC[C@]3(C)C(=CCC4[C@@]5(C)CC[C@H](O[C@@H]6O[C@H](C(=O)O)[C@@H](O[C@@H]7O[C@H](CO)[C@@H](O)[C@H](O)[C@H]7O)[C@H](O)[C@H]6O[C@@H]6O[C@H](CO)[C@@H](O)[C@H](O)[C@H]6O)C(C)(C)C5CC[C@]43C)C2C1` (some centres undefined), the viability, % of control was 104% [at 9.25 µM].

With `CC(=O)OC1C[C@]2(C)C(O)CC(C)=C[C@H](OC(=O)c3ccc(O)cc3)C2[C@]1(O)C(C)C` (some centres undefined), the Potency is 6.32 µM (active).

With `O=S(=O)(NCc1cccc2ccccc12)c1cc(Cl)c(Oc2cccc(N3CCNCC3)c2)s1`, the Potency was 4.61 µM (active). Regarding `CC1(C)CC[C@]2(C(=O)O[C@@H]3O[C@H](CO)[C@@H](O)[C@H](O)[C@H]3O)CC[C@]3(C)C(=CCC4[C@@]5(C)CC[C@H](OC6OC(C(=O)O)C(OC7OC(CO)C(O)C(O)C7O)C(O)C6O)C(C)(C)C5CC[C@]43C)C2C1` (some centres undefined), the viability, % of control is 91.6% [at 9.25 µM]. On to `O=C(Nc1ccc(Cl)cc1)C1CCCN(C(=O)c2cccc(-c3ccco3)c2)C1` (centres undefined), for which the Potency is 8.2 µM (active). Take `CCC(CC)(NC(=O)C(C)C)C(=O)N[C@@H](CCCN=C(N)N)C(=O)NC1(C(=O)NC(c2ccc(F)cc2)c2ccc(F)cc2)CCCC1`: the “viability, % of control” value was 86.3%. In the case of `O=C(NNc1nc2cc(F)ccc2n2cccc12)c1cnccn1`, the Potency is 0.731 µM (active). Consider `CC(CCc1ccccn1)(CCc1ccccn1)C(=O)c1ccccc1`, for which the “viability, % of control” value is 96.6%. As for `C=C[C@H]1C(O[C@@H]2O[C@H](CO)[C@@H](O)[C@H](O)[C@H]2O)OC=C2C(=O)N3CCc4c([nH]c5ccccc45)C3CC21` (some centres undefined), the “viability, % of control” value is 80.8% [at 17.3 µM]. `Cc1ccc(NS(=O)(=O)c2cc3c(cc2N[C@H](C)CO)NC(=O)CC3)cc1C`: the Potency was 14.6 µM (active). Still for that read-out and setting: the figure for `COc1cc2nc(C3CC3)nc(N3CCN(c4ccccc4OC)CC3)c2cc1OC` is 14.6 µM (active).

On to `CC(C)CC1NC(=O)C(C)NC(=O)C(CC(C)C)OC(=O)CCCNC1=O` (centres undefined), for which the “viability, % of control” value is 100%. Consider `CC(C)=CCC[C@](C)(O[C@@H]1O[C@H](CO[C@@H]2OC[C@H](O)[C@H](O)[C@H]2O)[C@@H](O)[C@H](O)[C@H]1O)[C@H]1CC[C@]2(C)[C@@H]1[C@H](O)C[C@@H]1[C@@]3(C)CC[C@H](O[C@@H]4O[C@H](CO)[C@@H](O)[C@H](O)[C@H]4O[C@@H]4O[C@H](CO)[C@@H](O)[C@H](O)[C@H]4O)C(C)(C)[C@@H]3CC[C@]12C`, for which the “viability, % of control” value is 86% [at 17.3 µM]. For `CC(C)C(O)(CO)CCO[C@@H]1O[C@H](CO[C@H]2OC[C@](O)(CO)[C@H]2O)[C@@H](O)[C@H](O)[C@H]1O` (some centres undefined), the “viability, % of control” value was 113% [at 17.3 µM]. The same measure, in the same setting: the value for `C/C=C/C=C/[C@@H]1O[C@](O)([C@H](CC)C(=O)NC/C=C/C=C(\C)[C@@H](OC)[C@@H](C)[C@@H]2O[C@H](/C=C/C=C/C=C(\C)C(=O)c3c(O)ccn(C)c3=O)[C@H](O)[C@@H]2O)[C@H](O)[C@H](O)C1(C)C` was 85.3% [at 9.25 µM]. For `O=S(=O)(c1cccc2ccccc12)n1ccc2ccc(N3CCN4CCCC4C3)cc21` (centres undefined), the Potency is 20.6 µM (active). On to `Cc1cc(=O)oc2cc(NC(=O)[C@H](CCC(=O)O)NC(=O)[C@H](CC(C)C)NC(=O)[C@H](CC(C)C)NC(=O)OCc3ccccc3)ccc12`, for which the “viability, % of control” value was 54.2%.

For the compound `CC(O)/C=C/C1(O)C(C)C(O[C@@H]2O[C@H](CO)[C@@H](O)[C@H](O)[C@H]2O)C(O)CC1(C)C` (some centres undefined), the “viability, % of control” value is 76.5% [at 17.3 µM]. On to `CCCc1cc2c(N3CCN(C4=NCC(C)(C)S4)CC3)ncnc2s1`, for which the Potency is 5.8 µM (active).

In the case of `COC(=O)C(C)C1CCC2(C)C(=O)C=CC(C)(O)C2C1O` (centres undefined), the “viability, % of control” value was 82.6%.

For the compound `C[C@@H]1O[C@@H](O[C@H]2[C@@H](OC(=O)[C@]34CCC(C)(C)CC3C3=CCC5[C@@]6(C)C[C@H](O)[C@H](O[C@@H]7O[C@H](C(=O)O)[C@@H](O)[C@H](O)[C@H]7O)[C@@](C)(C(=O)O)C6CC[C@@]5(C)[C@]3(C)CC4)OC[C@H](O)[C@@H]2O)[C@H](O)[C@H](O)[C@H]1O[C@@H]1OC[C@@H](O)[C@H](O)[C@H]1O` (some centres undefined), the viability, % of control is 74.1% [at 9.25 µM]. As to `OCC1OC(Oc2cc(O)cc(/C=C/c3ccc(OC4OC(CO)C(O)C(O)C4O)cc3O)c2)C(O)C(O)C1O` (centres undefined), the “viability, % of control” value was 78.3% [at 17.3 µM].

Source of the values: PubChem BioAssay (NCATS).
